Menin MLL FP TR: displaces Texas Red mutant MLL peptide from human menin | O00255 | Menin + Texas Red MLL mutant peptide, fluorescence polarization | hit rate 0.23% among 270,000 | Potency, µM (series often up to 61.6 µM), hits mostly inhibitors; active = well fitted inhibition curve with a large enough effect in the polarisation, with a control signal flat, not every such curve was filed as active; inconclusive = small, poorly fitted or top-dose-only effect, or effect the other way, or a change in a side signal; inactive = no such curve, though single readings can be large or run the other way; the % refers to the polarisation
Target sequence (O00255 whole entry, looked up): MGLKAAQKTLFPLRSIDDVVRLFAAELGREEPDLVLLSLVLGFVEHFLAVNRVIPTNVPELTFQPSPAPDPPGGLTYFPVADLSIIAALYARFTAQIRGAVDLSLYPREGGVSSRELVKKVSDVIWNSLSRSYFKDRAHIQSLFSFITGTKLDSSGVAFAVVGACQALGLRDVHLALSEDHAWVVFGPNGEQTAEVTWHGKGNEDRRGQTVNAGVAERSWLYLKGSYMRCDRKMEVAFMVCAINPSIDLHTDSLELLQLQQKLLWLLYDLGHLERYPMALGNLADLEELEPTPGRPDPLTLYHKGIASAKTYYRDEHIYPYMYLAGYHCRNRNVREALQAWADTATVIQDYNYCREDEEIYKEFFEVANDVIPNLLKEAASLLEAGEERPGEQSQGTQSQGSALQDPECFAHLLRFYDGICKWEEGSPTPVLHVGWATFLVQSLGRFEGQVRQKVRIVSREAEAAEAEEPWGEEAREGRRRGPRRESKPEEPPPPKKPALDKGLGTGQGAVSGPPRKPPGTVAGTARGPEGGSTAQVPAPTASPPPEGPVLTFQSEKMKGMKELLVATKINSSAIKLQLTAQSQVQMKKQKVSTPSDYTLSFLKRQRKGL
MBNL1 CUG block: MBNL1-poly(CUG) RNA binding inhibition. Potency, µM (series often up to 57.5 µM), actives largely listed as inhibitors. TR-FRET MBNL1-His/biotin-(CUG)12 binding, 665/545 ratio. AID 2675. Q9NR56. hit rate 0.036% among 280,000; active = well fitted inhibition curve with a large enough effect in the signal ratio, with a control signal flat, not every such curve was filed as active; inconclusive = small, poorly fitted or top-dose-only effect, or effect the other way, or a change in a side signal; inactive = no such curve, though single readings can be large or run the other way; the % refers to the signal ratio
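Inhibition of protein-RNA binding appears as loss of TR-FRET between terbium anti-His antibody on MBNL1-His and streptavidin-XL665 on biotin-(CUG)12. Activity is normalized to buffer-only and uninhibited-complex controls.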
Menin-MLL FL inh: displaces fluorescein MLL peptide from human menin. Fluorescence polarization, fluorescein-MLL peptide displacement from menin. FP activity change, % at 61.4 µM. 290,000 tested, under 10 active; active = well fitted curve in the direction sought with a large enough effect in the polarisation, not every such curve was filed as active; inconclusive = small, poorly fitted or top-dose-only effect, or effect the other way, or a change in a side signal; inactive = no such curve, though single readings can be large or run the other way; the % refers to the polarisation
CXXC DNA block: inhibitors of human MLL CXXC domain-DNA interaction; Q03164; MLL-CXXC / FITC-HOXA9 DNA fluorescence polarization; Potency, µM (titrated, usually from 115 µM), most hits filed as inhibitors; hit rate 0.037% among 290,000; active = well fitted inhibition curve with a large enough effect in the polarisation, with a control signal flat, not every such curve was filed as active; inconclusive = small, poorly fitted or top-dose-only effect, or effect the other way, or a change in a side signal; inactive = no such curve, though single readings can be large or run the other way; the % refers to the polarisation
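Purified MLL-CXXC (added from a 7 uM solution) was preincubated 5 min at ambient with pinned compounds in 50 mM Tris-HCl pH 7.5, 50 mM NaCl, 1 mM DTT, 0.05% BSA. Fluorescein-labeled HOX-A9 DNA (50 nM solution) followed, 30 min, then polarization read.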
MBNL1 TRFRET: MBNL1-poly(CUG) RNA binding inhibition confirmed; Potency, µM (doses to about 57.6 µM), actives largely listed as inhibitors; TR-FRET MBNL1-His / biotin-(CUG)12 binding, 60 min; shares compounds with MBNL1 CUG block; hit rate 50% among 140; AID 493199
MBNL1 AlphaScrn: blocks MBNL1 binding to (CUG)12 RNA in AlphaScreen | AlphaScreen MBNL1-His / biotin-(CUG)12 binding | hit rate 30% among 140 | shares compounds with MBNL1 CUG block | Potency, µM (titrated, usually from 57.7 µM), usual class: inhibitors | AID 493205
MBNL1 HTRF CS: counter-screen for MBNL1-poly(CUG) RNA binding inhibitors; Potency, µM (titrated, usually from 57.6 µM), most hits filed as inhibitors; hit rate 20% among 120; shares compounds with MBNL1 CUG block; AID 651843; His-Menin/biotin-MLL peptide TR-FRET counterscreen
Numbers stand for hits; [ ] = remark or other dose. The entries come from a sample that favours hits as a whole. Unless noted, calls follow the shape of the dose curve; as a rule, active = well fitted curve in the direction sought with a large enough effect; inconclusive = small, poorly fitted or top-dose-only effect, or another doubt; inactive = no such curve, though single readings can be large; an effect the other way counts as inactive or inconclusive.

Results for NCCCCCC(=O)O ?
Menin MLL FP TR: inactive; Menin-MLL FL inh: inconclusive; CXXC DNA block: inactive

How did O=C(Nc1ccc(F)c(Cl)c1)Nn1cnnc1 do in these assays?
MBNL1 CUG block: 40µM; CXXC DNA block: inactive; MBNL1 TRFRET: 13µM; MBNL1 AlphaScrn: inactive; MBNL1 HTRF CS: inconclusive

How did COc1ccc(C)cc1S(=O)(=O)Nc1ccc(F)c(Cl)c1 do in these assays?
Menin MLL FP TR: inactive; MBNL1 CUG block: 25µM; Menin-MLL FL inh: inactive; CXXC DNA block: inactive; MBNL1 TRFRET: inactive; MBNL1 AlphaScrn: inactive; MBNL1 HTRF CS: inactive

How did C/C1=C2N=C(/C=C3N=C(/C(C)=C4\[N-][C@@](C)([C@@H]5N=C1[C@](C)(CCC(=O)NCC(C)OP(=O)(O)O[C@H]1[C@@H](O)[C@@H](n6cnc7cc(C)c(C)cc76)O[C@@H]1CO)[C@H]5CC(N)=O)[C@@](C)(CC(N)=O)[C@@H]4CCC(N)=O)[C@@](C)(CC(N)=O)[C@@H]\3CCC(N)=O)C(C)(C)[C@@H]/2CCC(N)=O.CC(=O)O.[Co] (stereo not given in full) do in these assays?
MBNL1 HTRF CS: inactive

How did Cc1ccc(NC(=O)CSc2ncc(S(=O)(=O)c3ccccc3)c(=O)[nH]2)cc1C do in these assays?
Menin MLL FP TR: inactive; MBNL1 CUG block: 25µM; Menin-MLL FL inh: inactive; CXXC DNA block: inactive; MBNL1 TRFRET: inconclusive; MBNL1 AlphaScrn: inconclusive; MBNL1 HTRF CS: inactive

What do the screens show for `CCn1c(SCC(=O)Nc2nc(C)c(C)s2)nnc1-c1ccco1`?
Menin MLL FP TR: inactive; MBNL1 CUG block: inactive; Menin-MLL FL inh: inactive; CXXC DNA block: inactive

Results for O=c1cnc2cncnc2n1Cc1ccc(F)cc1 ?
Menin MLL FP TR: inactive; Menin-MLL FL inh: inactive

Results for O=C1N(c2ccc(Cl)c(Cl)c2)CN(Cc2ccccc2)CN1n1cnnc1 ?
Menin MLL FP TR: inactive; MBNL1 CUG block: 13µM; Menin-MLL FL inh: inactive; CXXC DNA block: inactive; MBNL1 TRFRET: 16µM; MBNL1 AlphaScrn: inactive; MBNL1 HTRF CS: inconclusive

How did CCOC(=O)CN1C(=O)N[C@@H](c2cccc(C(F)(F)F)c2)[C@H](C(=O)OC)[C@H]1C do in these assays?
Menin MLL FP TR: inactive[11.7 µM]; Menin-MLL FL inh: inactive[11.7 µM]

What do the screens show for `COc1ccccc1NC(=O)Nc1ccnn1C1CCCCC1`?
Menin MLL FP TR: inactive; MBNL1 CUG block: inactive; Menin-MLL FL inh: inactive; CXXC DNA block: inactive; MBNL1 TRFRET: inactive; MBNL1 AlphaScrn: inactive; MBNL1 HTRF CS: inactive

Results for O=C(N/N=C/c1ccc(-c2ccccc2Cl)o1)c1ccccc1 ?
Menin MLL FP TR: inactive; MBNL1 CUG block: inactive; Menin-MLL FL inh: inactive; CXXC DNA block: inactive

Results for CCCCCCOc1ccc(C(=N)N(CCCC)CCCC)c2ccccc12 ?
Menin MLL FP TR: inconclusive; Menin-MLL FL inh: inactive; CXXC DNA block: inconclusive

Results for COc1ccccc1NC(=O)Nc1ccnn1Cc1cccs1 ?
Menin MLL FP TR: inactive; MBNL1 CUG block: 4µM; Menin-MLL FL inh: inactive; CXXC DNA block: inactive; MBNL1 TRFRET: 1.3µM; MBNL1 AlphaScrn: 0.65µM; MBNL1 HTRF CS: 10µM

Results for CCCCCCCCCCCCCC[C@@H](O)[C@@H](O)[C@@H](N)CO ?
Menin MLL FP TR: inactive; Menin-MLL FL inh: inactive

Results for O=C(O)CCCCCCCC(=O)O ?
Menin MLL FP TR: inactive; MBNL1 CUG block: 20µM; Menin-MLL FL inh: inactive; CXXC DNA block: inactive; MBNL1 TRFRET: inconclusive; MBNL1 AlphaScrn: inconclusive; MBNL1 HTRF CS: inactive

What do the screens show for `COc1cc(C(=O)Nc2ccc3nc(N4CCN(C)CC4)cc(C)c3c2)cc(OC)c1OC`?
Menin MLL FP TR: inactive; MBNL1 CUG block: 22µM; Menin-MLL FL inh: inactive; CXXC DNA block: inactive; MBNL1 TRFRET: 10µM; MBNL1 AlphaScrn: inactive; MBNL1 HTRF CS: 29µM

How did COC(=O)C1=C(C(=O)OC)[C@@H]2Nc3ccccc3[C@@]23C[C@@H](C(=O)OC)N(S(=O)(=O)c2cccs2)C3=N1 do in these assays?
Menin MLL FP TR: inactive[11.7 µM]; Menin-MLL FL inh: inactive[11.7 µM]

What do the screens show for `COc1ccc(C(c2c(C)[nH]n(-c3ccccc3)c2=O)c2c(C)[nH]n(-c3ccccc3)c2=O)cc1OC`?
Menin MLL FP TR: inactive; MBNL1 CUG block: 40µM; Menin-MLL FL inh: inactive; CXXC DNA block: inconclusive; MBNL1 TRFRET: inconclusive; MBNL1 AlphaScrn: inconclusive; MBNL1 HTRF CS: inactive

How did O=C1c2cccc3c2[C@@H](CCC3)CN1[C@@H]1CN2CCC1CC2 do in these assays?
Menin MLL FP TR: inactive; Menin-MLL FL inh: inactive; CXXC DNA block: inactive

What do the screens show for `O=S(=O)(N/N=C\c1ccc(-c2ccccc2Cl)o1)c1ccccc1`?
Menin MLL FP TR: inconclusive; MBNL1 CUG block: 20µM; Menin-MLL FL inh: inactive; CXXC DNA block: inactive; MBNL1 TRFRET: inactive; MBNL1 AlphaScrn: inactive; MBNL1 HTRF CS: inactive

How did Oc1ccccc1/C=N/Nc1nccnc1Cl do in these assays?
Menin MLL FP TR: inactive; MBNL1 CUG block: inactive; Menin-MLL FL inh: inactive; CXXC DNA block: inconclusive

How did COc1cc(NC(=O)Nn2cnnc2)cc(OC)c1OC do in these assays?
Menin MLL FP TR: inactive; MBNL1 CUG block: inactive; Menin-MLL FL inh: inactive; CXXC DNA block: inactive

What do the screens show for `O=C(CSc1n[nH]c(-c2ccncc2)n1)NC1CCS(=O)(=O)C1` (stereo not given)?
Menin MLL FP TR: inactive; MBNL1 CUG block: 7.9µM; Menin-MLL FL inh: inactive; CXXC DNA block: inactive; MBNL1 TRFRET: 10µM; MBNL1 AlphaScrn: inactive; MBNL1 HTRF CS: inconclusive

What do the screens show for `C=CCn1c(NS(=O)(=O)c2ccccc2)c(S(=O)(=O)c2ccc(C)cc2)c2nc3ccccc3nc21`?
Menin MLL FP TR: inactive; MBNL1 CUG block: 20µM; Menin-MLL FL inh: inactive; CXXC DNA block: inactive; MBNL1 TRFRET: inactive; MBNL1 AlphaScrn: inconclusive; MBNL1 HTRF CS: inactive

How did CCOC(=O)CCCCC(=O)c1[nH]c(=O)[nH]c1Cn1cnc2ccccc21 do in these assays?
Menin MLL FP TR: inconclusive; MBNL1 CUG block: 10µM; Menin-MLL FL inh: inactive; CXXC DNA block: inactive; MBNL1 TRFRET: 10µM; MBNL1 AlphaScrn: 2.6µM; MBNL1 HTRF CS: 26µM

Results for Cc1cc(N2CCN(C)CC2)nc2ccc(NC(=O)c3ccc4c(c3)OCO4)cc12 ?
Menin MLL FP TR: inactive; MBNL1 CUG block: inactive; Menin-MLL FL inh: inactive; CXXC DNA block: inactive

Results for COc1ccc(NC(=O)Nn2cnnc2)cc1OC ?
Menin MLL FP TR: inactive; MBNL1 CUG block: 40µM; Menin-MLL FL inh: inactive; CXXC DNA block: inactive; MBNL1 TRFRET: 26µM; MBNL1 AlphaScrn: inactive; MBNL1 HTRF CS: inconclusive

Results for COc1ccccc1NC(=O)Nc1ccnn1C1CCN(C(=O)c2ccccn2)CC1 ?
MBNL1 CUG block: inactive; CXXC DNA block: inactive

Results for O=S(=O)(Nc1c(S(=O)(=O)c2ccccc2)c2nc3ccccc3nc2n1C1CCCCC1)c1ccccc1 ?
Menin MLL FP TR: inactive; Menin-MLL FL inh: inconclusive; CXXC DNA block: inactive

Assay outcomes deposited in PubChem by National Center for Advancing Translational Sciences (NCATS).
